# Reference: PubChem BioAssay
# A number with no mark means an inactive call. Calls of active or inactive are those of the source.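 The calls were made as follows: active = inhibition above the hit cutoff set in the earlier primary screen (cut at about 27% in these data); inactive = the rest.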
# Biological target: Protein phosphatase methylesterase 1 (Homo sapiens) (UniProt Q9Y570)
# Test: PME-1 inhibitor activity retest, confirmation, biochemical, fluorescence polarization, FP-Rh probe, triplicate (AID 2171);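 also: 0% = enzyme with DMSO and 100% = wells lacking PME-1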
# Conditions: recombinant PME-1, FP-Rh probe fluorescence polarization; at 5.9 µM; active compounds read high
# Protein phosphatase methylesterase 1 (Homo sapiens), sequence (Q9Y570 whole entry, looked up): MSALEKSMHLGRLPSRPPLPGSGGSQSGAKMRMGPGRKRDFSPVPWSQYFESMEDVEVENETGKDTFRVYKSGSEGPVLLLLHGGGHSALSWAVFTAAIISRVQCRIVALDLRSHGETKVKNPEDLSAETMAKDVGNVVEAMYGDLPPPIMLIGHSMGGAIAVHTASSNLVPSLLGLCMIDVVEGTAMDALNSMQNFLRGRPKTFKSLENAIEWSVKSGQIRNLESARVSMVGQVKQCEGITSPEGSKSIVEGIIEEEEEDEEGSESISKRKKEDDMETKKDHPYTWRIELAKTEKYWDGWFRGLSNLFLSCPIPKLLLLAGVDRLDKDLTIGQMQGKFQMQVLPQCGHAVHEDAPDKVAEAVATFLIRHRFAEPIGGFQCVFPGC
row,Structure (SMILES),inhibition
1,Cc1ccc(C)c(NC(=O)COC(=O)c2cccc3c2C(=O)c2ccccc2C3=O)c1,92.7% (active)
2,Cc1cc(Nc2ccc(O)cc2)ccc1N,17.6%
3,O=C(CNc1ccc(F)cc1)N/N=C/c1c(O)ccc2ccccc12,16.3%
4,Cc1noc(NS(=O)(=O)c2ccc(NC(=O)Nc3ccc(Cl)c(Cl)c3)cc2)c1C,-8.57%
5,CCOc1ccc(NC(C(=O)Nc2cccc(C(C)=O)c2)c2ccccc2)cc1 (stereo not given),33.5% (active)
6,O=C(CSc1nnc(SCc2ccccc2Cl)s1)N/N=C/c1c[nH]c2ccccc12,19.3%
7,CCOc1cc(N(CC)CC)ccc1/C=C(/C#N)c1nc2ccccc2[nH]1,8.91%
8,CCCCN(CCCC)CCNC(=O)c1cn(CC)c2ccc(S(=O)(=O)N3CCc4ccccc4C3)cc2c1=O,48.8% (active)
9,O=C(O)c1ccc(-c2ccc(/C=N/Nc3ccc([N+](=O)[O-])cc3)o2)cc1,33.5% (active)
10,O=C1NN(c2ccc(Cl)c(Cl)c2)C(=O)/C1=C/c1cccc(OC(=O)c2cccs2)c1,8.75%
11,CCN(CC)c1ccc(/C=N/NC(=O)c2cccc(S(=O)(=O)Nc3ccccc3OC)c2)c(O)c1,25.8%
12,O=C(c1cccs1)N1CCC(c2nc3c(nnn3Cc3ccccc3Cl)c(=O)[nH]2)CC1,25.4%
13,COc1ccc(Nc2ncnc3sc(-c4ccccc4)cc23)cc1OC,6.82%
14,Cc1cc(C(C#N)c2ccc(Cl)cc2)c(Cl)cc1NC(=O)c1cc(I)cc(I)c1O (stereo not given),47.6% (active)
15,CCCCC(=Nc1ccc(N)cc1)C1=C(O)C(C(=O)OC)C(C)(C)CC1=O (stereo not given),13.4%
16,CC1(OC(=O)c2cnc3ccccc3n2)C(=O)C=C2C=C(C3CC3)OC=C2C1=O (stereo not given),23.9%
17,CCOC(=O)c1sc(N/N=C/c2cc(Br)c(O)c(OC)c2)nc1C,21.6%
18,COc1cccc(-c2nc(NC3CCCC3)c3ccccc3n2)c1O,13.3%
19,Nc1c(N2CCCC2)cc(Cl)c2nonc12,18.8%
20,N[C@H](CSCc1ccccc1)C(=O)Nc1ccc([N+](=O)[O-])cc1,-1.96%

row,Structure (SMILES),inhibition
1,Cn1c(=O)c(NCCc2ccccc2)c2c3c(cccc31)C(=O)c1ccccc1-2,177% (active)
2,Cc1ccc(S(=O)(=O)/N=C2/C=C(Sc3ncn[nH]3)C(=O)c3ccccc32)c(C)c1,49.6% (active)
3,Cc1csc(NC(=O)c2sc3nc(-c4cccs4)ccc3c2N)n1,42.6% (active)
4,O=C(O)c1ccc(N/N=C/c2ccc(-c3ccc(Cl)cc3Cl)o2)cc1,85.9% (active)
5,CCN(CC)S(=O)(=O)c1ccc(Cl)c(NC(=O)COC(=O)c2ccc(O)cc2)c1,24.9%
6,Cc1ccc(C(=O)Nc2nnc(CC(=O)N/N=C/c3ccc(O)c(O)c3)s2)cc1,-26.6%
7,Cc1ccc(NC(=O)COC(=O)c2cccc3c2C(=O)c2ccccc2C3=O)c(C)c1,91.2% (active)
8,COc1cccc(Oc2ccc(S(=O)(=O)N3CCCC3)cc2[N+](=O)[O-])c1,21.4%
9,CCc1nnc(NC(=O)c2sc3nc4cc(C)ccc4cc3c2N)s1,31.8% (active)
10,COc1ccc(CCn2c(N)c(C#N)c3nc4ccccc4nc32)cc1OC,25.9%
11,O=C(CNc1ccccc1)N/N=C/c1c(O)ccc2ccccc12,17.1%
12,Cc1cc(C)cc(NC(=S)NCCc2c[nH]c3ccccc23)c1,25.5%
13,COC(=O)c1ccc(Cn2nnc3c(=O)[nH]c(C4CCN(S(=O)(=O)c5ccc(F)cc5)CC4)nc32)cc1,38% (active)
14,CCN(CC)C(=O)c1csc(Nc2cccc3ccccc23)n1,23.8%
15,Cc1[nH]c2ccccc2c1/C=N/Nc1nc(Nc2ccccc2)nc(N2CCOCC2)n1,34.2% (active)
16,O=C(/C=C1\NC2(CCCC2)Cc2ccccc21)C(=O)N/N=C/c1ccc(O)c(O)c1,-18.9%
17,Cc1[nH]c2ccccc2c1/C=N/NC(=O)c1cc(-c2ccncc2)nc2ccccc12,23%
18,COc1ccc(C)cc1NC(=O)NNC(=O)c1cc2ccccc2cc1O,16.4%
19,O=C1NC(=S)/C(=C\c2ccc(-c3ccccc3Cl)o2)S1,33.2% (active)
20,CCOC(=O)N1CC=C2C(C#N)=C(N)C(C#N)(C#N)[C@H](c3cccs3)C2C1 (stereo not given in full),35.2% (active)
